Assay [1] can be described thus: NFAT Signaling Pathway (AID 444; active = well fitted curve in either direction with a large enough effect, not every such curve was filed as active;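 note: carbachol stimulus at about its EC50 of 1 µM final; % is set by controls: 0 for no effect and ±100 for the full control effect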). The settings on record: Jurkat NFAT-bla M1, carbachol, beta-lactamase ratio, 5 h; at 7.69 µM (top of the series) unless noted. The method, boiled down: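 Jurkat cells carrying an NFAT-driven β-lactamase reporter and co-transfected muscarinic M1 receptor were treated with compound plus carbachol (1 uM final, an EC50 level) for 5 h at 37 °C. CCF4 loading followed for 1 h at RT; 460/530 nm ratio gave %activity.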

Assay [2] addresses Glucocorticoid receptor (Homo sapiens) (UniProt P04150). The assay is described as follows: GR-GFP Redistribution (AID 450;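 active = compounds whose dose series gives a full or clear partial fitted curve of increased nuclear translocation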; note: potency is the fitted concentration of half-maximal effect). To be noted: U2OS GR-GFP nuclear translocation, laser cytometry, 2 h.
For assay [3] the target is unchanged. Briefly: GR-EFC Redistribution (AID 451; calls by dose curve; note: potency is the fitted concentration of half-maximal effect). To be noted: CHO-K1 GR-EFC translocation, beta-gal luminescence, 2 h. The method, boiled down:
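CHO-K1 cells stably expressing nuclear-localized β-gal enzyme acceptor and GR fused C-terminally to the enzyme donor fragment; ligand-driven nuclear translocation restores β-gal by complementation. Compounds titrated up to 46 uM final, 2 h at 37 °C; luminescence read.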

Assay [4] deals with Ubiquitin carboxyl-terminal hydrolase 1 (Homo sapiens) (UniProt O94782). Briefly: Inhibitors of USP1/UAF1: Pilot qHTS (AID 504865).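 Note: rhodamine fluorescence freed from ubiquitin-rhodamine substrate followed over time; top concentration of the series differs between compounds; % is set by controls: 0 for no effect and ±100 for the full control effect; nearly all actives have a fitted effect of over 35% in size.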 Put shortly: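 In 50mM HEPES pH 7.8 containing 0.5mM EDTA, 1mM TCEP, 0.1 mg/ml BSA and 0.01% Tween-20, 1nM USP1/UAF1 is exposed to compound for 15 min, then Ub-Rho (150nM final) is added and fluorescence is read over time.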
In general terms: In qHTS, concentration-response curves come from the screen itself.

Assay [5] in a line: Cellular Toxicity (caspase-3) N2a (AID 665).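 Note: compound exposure lasted 16 h at 37 °C before readout.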 The method, boiled down:
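Mouse N2a neuroblastoma cells (1500/well) were treated with compounds for 16 h at 37 °C, then caspase-3/7 activity was read by Caspase-Glo luminescence after 1 h at room temperature. Data were normalized to DMSO and 10 uM staurosporine; AC50 from Hill fits.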

In assay [6] the target is Cytochrome P450 3A4 (Homo sapiens) (UniProt P08684). Briefly: qHTS Assay for Inhibitors and Substrates of Cytochrome P450 3A4 (AID 884). Note: nearly all actives have a fitted effect of over 50% in size. Note: potency is the fitted concentration of half-maximal effect. Put shortly: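 20 nM human CYP3A4 with 25 uM Luciferin-PPXE (at KM) in 200 mM KPO4, preincubated 10 min with compound; NADPH regeneration started a 60 min RT reaction. Luciferin detected by luminescence, normalized to 57 uM ketoconazole as full inhibition.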

A short description of assay [7]: Cell Viability - LYMP2-004 (AID 966).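 Note: plate controls were DMSO only for no effect and tetraoctylammonium bromide control for full effect; nearly all actives have a fitted effect of over 65% in size.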 Put shortly: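 Human lymphoblastoid cells (2500/well) in complete medium were treated with compounds for 24 hr at 37 C, then intracellular ATP was measured by CellTiter-Glo luminescence. AC50 values came from Hill-equation fits of concentration-response data.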
Assay [8] has as its target Bile acid receptor (Homo sapiens) (UniProt Q96RI1). Briefly: qHTS assay for small molecule antagonists of farnesoid X receptor signaling (AID 588526; calls by dose curve; note: % is set by controls: 0 for no effect and ±100 for the full control effect). Put shortly: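 Concentration-response titrations were fitted to the Hill equation for half-maximal inhibition and maximal response, with data normalised to 50 uM chenodeoxycholic acid and DMSO control wells. Cells: FXR-UAS-bla HEK293T, dialyzed FBS.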

Assay [9] has as its target Glucocorticoid receptor (Homo sapiens) (UniProt P04150). The assay is described as follows: qHTS assay for small molecule agonists of glucocorticoid receptor signaling (AID 588532; active = well fitted curve in the direction sought with a large enough effect in the signal ratio, with a control signal flat; the % refers to the signal ratio;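 note: 100% = dexamethasone at 0.1 µM and 0% = DMSO only wells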). The settings on record: HeLa MMTV-bla, beta-lactamase ratio, agonist, 18 h; stronger effect = higher value; percent of dexamethasone control, DMSO zero. The method, boiled down: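 Titration series, up to 92 uM, applied to GRE-bla HeLa cells for 18 h at 37 C. Detection by CCF4 FRET substrate after 2 h at RT.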

For assay [10] the target is unchanged. The assay is described as follows: qHTS assay for small molecule antagonists of glucocorticoid receptor signaling (AID 588533; active = well fitted inhibition curve with a large enough effect in the signal ratio, with a control signal flat, not every such curve was filed as active; the % refers to the signal ratio;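 note: cells stimulated with 2 nM dexamethasone as agonist; % is set by controls: 0 for no effect and ±100 for the full control effect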). Put shortly: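 Antagonist-mode qHTS: compound titrations added to GRE-bla HeLa cells, then dexamethasone 2 nM final; 18 h, 37 C. CCF4 FRET fluorescence normalized to dexamethasone and DMSO; IC50 from Hill fit.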
The nature of assay [11]: qHTS assay for small molecule antagonists of peroxisome proliferator-activated receptor delta signaling (AID 588535; active = well fitted inhibition curve with a large enough effect in the signal ratio, with a control signal flat, not every such curve was filed as active; the % refers to the signal ratio;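 for max response: cells co-treated with a PPAR-delta agonist as stimulator during compound exposure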). To be noted: HEK293T PPARd-UAS-bla, beta-lactamase FRET ratio, 18 h; 460 nm channel. Put shortly: (§1)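 GeneBLAzer PPAR-delta-UAS-bla HEK293T cells in medium with 2% charcoal/dextran FBS were preincubated 5 hrs at 37 C, then given compounds, incubated 18 hrs at 37 C, and read by CCF4 beta-lactamase fluorescence; IC50 from Hill fits.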

The target of assay [12] is Peroxisome proliferator-activated receptor delta (Homo sapiens) (UniProt Q03181). The assay is described as above. The method, boiled down:
as §1

Assay [13] has as its target Peroxisome proliferator-activated receptor gamma (Homo sapiens) (UniProt P37231). Briefly: qHTS assay for small molecule antagonists of peroxisome proliferator-activated receptor gamma signaling (AID 588537; active = well fitted inhibition curve with a large enough effect in the signal ratio, with a control signal flat, not every such curve was filed as active; the % refers to the signal ratio;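 note: reporter cells co-stimulated with 50 nM rosiglitazone agonist during compound treatment; % of control where 0% means no effect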). The method, boiled down: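 PPAR-gamma-UAS-bla HEK293 cells (3000/well, 1% charcoal/dextran-stripped FBS) were preincubated 6-6.5 h at 37 C, given titrated compounds, then stimulated with 50 nM rosiglitazone for 16 h. Beta-lactamase activity was read with CCF4 dye; IC50 came from Hill fits.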

Assay [14] addresses Vitamin D3 receptor (Homo sapiens) (UniProt P11473). Briefly: qHTS assay for small molecule antagonists of vitamin D receptor signaling (AID 588541; calls by dose curve;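 note: receptor activated by calcitriol during compound treatment; % is set by controls: 0 for no effect and ±100 for the full control effect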). The method, boiled down: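 VDR-UAS-bla HEK293T cells (2000/well, 2% charcoal-stripped FBS) were treated with titrated compounds plus 1-alpha,25-dihydroxyvitamin D3 (50 nM or 3 nM final) for 16 h at 37 C. CCF4 beta-lactamase fluorescence was read; Hill fits gave IC50.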

Assay [15] in a line: qHTS assay for small molecule agonists of the antioxidant response element (ARE) signaling pathway (AID 651741; active = well fitted activation curve with a large enough effect in the signal ratio; the % refers to the signal ratio; note: % of control where 0% means no effect). The method, boiled down: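 ARE-bla HepG2 cells (beta-lactamase reporter under ARE control) were plated at 2,000 cells/well, preincubated 5 h at 37 C/5% CO2, then treated with DMSO-dissolved compounds for 16 h at 37 C; LiveBLAzer B/G FRET substrate added, fluorescence read after 2 h at room temperature.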

Assay [16] can be described thus: qHTS assay to identify small molecules that stimulate interleukin-8 (IL-8) secretion (AID 651758; active = well fitted activation curve with a large enough effect in the signal ratio; the % refers to the signal ratio; note: potency is the fitted concentration of half-maximal effect; for activation: 0% is about no effect). Put shortly:
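THP-1, 2000 cells/well; cpd 16 h, 37 C; add cryptate + XL665 anti-IL-8 Abs; RT 1-3 h; TR-FRET read.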

Assay [17] is described as follows: qHTS assay for environmental chemicals that activate the Aryl hydrocarbon Receptor (AhR) signaling pathway (AID 651777). Note: % of control where 0% means no effect; nearly all actives have a fitted effect of over 15% in size. To be noted: 1A2-DRE human hepatoma cells, luciferase, 24 h; activation: stronger effect = higher value. Put shortly:
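Human hepatoma 1A2-DRE cells, stably carrying a dioxin response element and CYP1A2 promoter driving luciferase, were exposed to compounds for 24 hr at 37 C and 5% CO2. Luciferase signal was then read after 30 min One-Glo at room temperature.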

The nature of assay [18]: Cellular Toxicity (caspase-3) Hek293 (AID 664).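 Note: cells exposed to compound for 16 h at 37 °C before readout.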 Put shortly:
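HEK293 cells were exposed to compounds in complete medium for 16 hr at 37 °C, then caspase-3/7 activity was read by Caspase-Glo 3/7 luminescence after 20 min at room temperature. Data normalized to DMSO and 100 uM tamoxifen; AC50 from Hill fits.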

The target in assay [19] is Nuclear receptor ROR-gamma (Homo sapiens) (UniProt P51449). The assay is described as follows: qHTS assay for small molecule antagonists of the retinoid-related orphan receptor gamma (ROR-gamma) signaling pathway (AID 651802). Note: % is set by controls: 0 for no effect and ±100 for the full control effect; nearly all actives have a fitted effect of over 60% in size. The method, boiled down:
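CHO cells carrying TET-inducible ROR-gamma and an ROR response element–luciferase reporter were exposed to compound, then induced with doxycycline. After 16hr at 37C, luminescence was read; lower signal indicates antagonism.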

A short description of assay [20]: Cell Viability - LYMP1-002 - Assay at 24 hr (AID 993). Note: % is set by controls: 0 for no effect and ±100 for the full control effect. Put shortly:
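Human lymphoblastoid LYMP1-002 cells, 2500/well in complete medium, were treated with compounds for 24 h at 37 C; intracellular ATP was read by CellTiter-Glo luminescence. AC50 values came from Hill-equation fits of qHTS concentration-response data.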

Where “and” joins values, the source holds several entries; their conditions need not be identical. Identical values can stand only once. Records with an inconclusive call do not appear. Calls of active or inactive are those of the source. Unless noted, calls come from the whole dose curve; as a rule, active = well fitted curve in the direction sought with a large enough effect; inconclusive = small, poorly fitted or top-dose-only effect, or another doubt; inactive = no such curve, though single readings can be large; an effect the other way counts as inactive or inconclusive.

Chain of Nuclear receptor ROR-gamma (Homo sapiens) (P51449 whole entry, looked up): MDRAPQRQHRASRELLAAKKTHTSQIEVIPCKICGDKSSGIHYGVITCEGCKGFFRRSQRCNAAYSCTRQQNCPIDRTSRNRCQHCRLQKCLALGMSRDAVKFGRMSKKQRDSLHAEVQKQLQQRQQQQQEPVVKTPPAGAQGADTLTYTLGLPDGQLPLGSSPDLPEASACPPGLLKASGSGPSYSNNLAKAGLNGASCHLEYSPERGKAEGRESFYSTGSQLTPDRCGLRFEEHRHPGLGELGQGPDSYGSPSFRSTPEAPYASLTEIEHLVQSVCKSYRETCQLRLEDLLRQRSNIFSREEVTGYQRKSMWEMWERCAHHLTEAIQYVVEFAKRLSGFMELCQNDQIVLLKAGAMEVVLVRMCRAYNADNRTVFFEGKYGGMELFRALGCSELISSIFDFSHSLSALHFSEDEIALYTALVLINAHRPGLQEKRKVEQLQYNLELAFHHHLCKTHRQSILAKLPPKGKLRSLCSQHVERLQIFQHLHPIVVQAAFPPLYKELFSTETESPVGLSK
Chain of Bile acid receptor (Homo sapiens) (Q96RI1 whole entry, looked up): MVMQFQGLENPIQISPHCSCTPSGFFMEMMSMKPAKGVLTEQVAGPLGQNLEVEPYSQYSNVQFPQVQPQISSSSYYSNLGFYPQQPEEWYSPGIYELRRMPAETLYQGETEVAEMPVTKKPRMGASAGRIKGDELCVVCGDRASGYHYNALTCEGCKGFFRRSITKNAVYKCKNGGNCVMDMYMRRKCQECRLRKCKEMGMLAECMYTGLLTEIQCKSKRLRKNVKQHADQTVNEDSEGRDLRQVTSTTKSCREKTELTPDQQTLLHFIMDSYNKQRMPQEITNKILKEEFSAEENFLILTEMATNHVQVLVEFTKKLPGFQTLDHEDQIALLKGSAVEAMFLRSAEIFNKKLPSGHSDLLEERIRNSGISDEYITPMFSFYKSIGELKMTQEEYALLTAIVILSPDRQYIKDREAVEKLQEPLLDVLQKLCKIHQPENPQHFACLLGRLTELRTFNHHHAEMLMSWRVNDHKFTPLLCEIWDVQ
Chain of Peroxisome proliferator-activated receptor delta (Homo sapiens) (Q03181 whole entry, looked up): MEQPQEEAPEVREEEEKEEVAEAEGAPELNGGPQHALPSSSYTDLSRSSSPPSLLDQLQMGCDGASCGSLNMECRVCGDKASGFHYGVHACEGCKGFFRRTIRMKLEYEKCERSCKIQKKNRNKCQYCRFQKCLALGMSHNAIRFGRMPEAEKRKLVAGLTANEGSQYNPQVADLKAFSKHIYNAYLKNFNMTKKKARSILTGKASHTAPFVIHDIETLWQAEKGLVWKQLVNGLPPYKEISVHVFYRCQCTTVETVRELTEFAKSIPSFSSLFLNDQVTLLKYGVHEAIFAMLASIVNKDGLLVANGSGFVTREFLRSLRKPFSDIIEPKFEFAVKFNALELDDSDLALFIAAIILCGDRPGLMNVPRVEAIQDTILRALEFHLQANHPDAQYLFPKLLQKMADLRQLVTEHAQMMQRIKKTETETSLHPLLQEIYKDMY
Chain of Ubiquitin carboxyl-terminal hydrolase 1 (Homo sapiens) (O94782 whole entry, looked up): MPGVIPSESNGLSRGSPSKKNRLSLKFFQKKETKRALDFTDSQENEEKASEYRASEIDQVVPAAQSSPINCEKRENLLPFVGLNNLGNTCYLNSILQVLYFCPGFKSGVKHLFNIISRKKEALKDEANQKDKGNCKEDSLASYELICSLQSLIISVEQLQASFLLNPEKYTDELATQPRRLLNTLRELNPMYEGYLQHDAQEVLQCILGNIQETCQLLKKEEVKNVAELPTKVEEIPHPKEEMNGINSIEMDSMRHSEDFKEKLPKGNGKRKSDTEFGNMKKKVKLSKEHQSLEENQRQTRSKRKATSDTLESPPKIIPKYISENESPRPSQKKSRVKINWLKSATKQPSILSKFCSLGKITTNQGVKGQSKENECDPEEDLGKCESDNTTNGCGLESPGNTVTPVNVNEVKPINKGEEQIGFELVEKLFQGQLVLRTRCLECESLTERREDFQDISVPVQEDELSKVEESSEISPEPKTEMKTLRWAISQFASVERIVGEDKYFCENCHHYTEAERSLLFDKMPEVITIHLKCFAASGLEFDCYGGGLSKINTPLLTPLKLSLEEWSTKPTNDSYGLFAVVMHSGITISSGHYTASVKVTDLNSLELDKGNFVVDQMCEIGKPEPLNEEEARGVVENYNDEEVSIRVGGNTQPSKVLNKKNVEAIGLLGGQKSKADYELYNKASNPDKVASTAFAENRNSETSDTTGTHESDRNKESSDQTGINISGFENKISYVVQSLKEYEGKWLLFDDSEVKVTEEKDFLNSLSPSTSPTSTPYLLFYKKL
Chain of Cytochrome P450 3A4 (Homo sapiens) (P08684 whole entry, looked up): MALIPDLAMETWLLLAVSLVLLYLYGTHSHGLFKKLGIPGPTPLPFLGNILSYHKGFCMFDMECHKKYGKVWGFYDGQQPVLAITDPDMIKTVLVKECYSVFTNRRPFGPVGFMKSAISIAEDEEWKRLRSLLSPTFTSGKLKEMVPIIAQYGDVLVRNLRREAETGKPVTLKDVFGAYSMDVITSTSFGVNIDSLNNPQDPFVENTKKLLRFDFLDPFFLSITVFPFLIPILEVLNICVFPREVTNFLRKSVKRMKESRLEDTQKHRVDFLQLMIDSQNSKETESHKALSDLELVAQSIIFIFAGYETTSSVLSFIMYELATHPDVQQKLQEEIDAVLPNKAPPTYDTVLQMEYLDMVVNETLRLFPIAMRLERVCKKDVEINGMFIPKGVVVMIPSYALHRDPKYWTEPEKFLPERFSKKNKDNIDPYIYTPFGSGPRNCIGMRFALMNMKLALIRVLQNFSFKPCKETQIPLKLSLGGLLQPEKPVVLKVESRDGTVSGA
Chain of Peroxisome proliferator-activated receptor gamma (Homo sapiens) (P37231 whole entry, looked up): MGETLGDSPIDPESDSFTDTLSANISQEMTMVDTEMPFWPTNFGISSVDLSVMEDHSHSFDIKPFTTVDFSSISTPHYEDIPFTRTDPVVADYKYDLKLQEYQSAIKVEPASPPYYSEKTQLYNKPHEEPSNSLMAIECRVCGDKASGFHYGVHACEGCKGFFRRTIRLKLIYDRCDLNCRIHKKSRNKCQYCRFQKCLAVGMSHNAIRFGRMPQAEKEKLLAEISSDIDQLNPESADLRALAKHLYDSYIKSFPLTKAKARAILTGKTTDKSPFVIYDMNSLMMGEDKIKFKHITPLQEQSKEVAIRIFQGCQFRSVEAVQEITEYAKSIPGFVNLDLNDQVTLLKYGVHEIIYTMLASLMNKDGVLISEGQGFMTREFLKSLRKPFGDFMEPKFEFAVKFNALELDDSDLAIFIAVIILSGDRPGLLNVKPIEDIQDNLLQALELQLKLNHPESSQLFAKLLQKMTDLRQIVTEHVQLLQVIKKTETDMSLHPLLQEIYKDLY
Chain of Glucocorticoid receptor (Homo sapiens) (P04150 whole entry, looked up): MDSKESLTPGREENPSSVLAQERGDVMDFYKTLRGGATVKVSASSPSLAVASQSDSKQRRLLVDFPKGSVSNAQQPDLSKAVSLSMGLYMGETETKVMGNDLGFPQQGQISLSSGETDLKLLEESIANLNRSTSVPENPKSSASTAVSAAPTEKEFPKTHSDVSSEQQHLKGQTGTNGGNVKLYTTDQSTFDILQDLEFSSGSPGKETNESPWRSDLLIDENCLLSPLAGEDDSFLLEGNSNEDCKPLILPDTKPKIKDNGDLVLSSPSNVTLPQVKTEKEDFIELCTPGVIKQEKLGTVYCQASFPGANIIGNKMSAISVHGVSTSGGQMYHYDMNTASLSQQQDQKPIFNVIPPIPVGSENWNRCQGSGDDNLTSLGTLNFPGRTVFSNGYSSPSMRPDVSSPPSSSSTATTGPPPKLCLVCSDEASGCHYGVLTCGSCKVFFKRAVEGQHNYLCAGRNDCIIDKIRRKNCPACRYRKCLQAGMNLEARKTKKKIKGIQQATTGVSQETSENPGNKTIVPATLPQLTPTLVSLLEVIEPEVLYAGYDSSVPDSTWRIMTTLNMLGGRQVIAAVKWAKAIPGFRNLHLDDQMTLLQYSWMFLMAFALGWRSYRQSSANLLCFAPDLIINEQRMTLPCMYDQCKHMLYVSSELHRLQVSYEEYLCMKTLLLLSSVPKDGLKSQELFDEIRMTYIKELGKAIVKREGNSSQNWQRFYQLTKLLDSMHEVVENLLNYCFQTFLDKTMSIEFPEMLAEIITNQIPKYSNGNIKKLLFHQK
Chain of Vitamin D3 receptor (Homo sapiens) (P11473 whole entry, looked up): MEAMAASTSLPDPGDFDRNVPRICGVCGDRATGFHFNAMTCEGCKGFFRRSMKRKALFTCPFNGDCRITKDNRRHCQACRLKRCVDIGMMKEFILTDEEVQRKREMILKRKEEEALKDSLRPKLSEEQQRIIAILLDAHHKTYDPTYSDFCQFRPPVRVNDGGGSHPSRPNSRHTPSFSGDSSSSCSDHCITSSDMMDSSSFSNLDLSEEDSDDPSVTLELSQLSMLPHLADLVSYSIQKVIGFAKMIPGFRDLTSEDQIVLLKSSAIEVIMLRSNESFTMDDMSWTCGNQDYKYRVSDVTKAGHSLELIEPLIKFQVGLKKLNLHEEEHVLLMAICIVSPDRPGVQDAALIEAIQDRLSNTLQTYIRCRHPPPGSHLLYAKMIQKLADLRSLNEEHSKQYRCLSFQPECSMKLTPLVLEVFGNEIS

Consider `CN(C)C(=O)c1ccc(-c2cc(NCc3ccccc3)ncn2)cc1`, for which the activity change, negative = inhibition in assay [1] was 27.8% (inactive). For the same molecule, the Potency in [2] and in [3] was > 46 µM (inactive) in each case. Besides, in [4], the Potency entry is “inactive”.

Turning to `O=C(O)CC(C(=O)O)C(CC(=O)O)C(=O)O` (stereo not given), the outcome in [5], in assay [8], in assay [13] and in assay [14] was inactive. Further, the Potency entry in assay [6], in [7], in assay [10], in assay [12], in [15] and in assay [16] was “inactive” each time. Besides, the activation is -3.1% (inactive) and -3.88% (inactive) in assay [9]; -0.527% (inactive) and 0.126% (inactive) in assay [17]. Besides, the max response in [11] worked out at 5.81%.

As for `COc1ccc2[nH]cc(CCNc3ncncc3-c3ccccc3C)c2c1`, the activity change, negative = inhibition in [1] is 7.13% (inactive). Also, the Potency in [2] is > 46 µM (inactive); in assay [3] it was > 46 µM (inactive); in assay [6], 0.316 µM (active). Besides, the Potency entry in assay [4] is “inactive”.

Turning to `Cc1ccccc1C`, the molecule was classed as inactive in assay [18] and in [14]. The activation is -7.63% (inactive) and -0.245% (inactive) in assay [9]; 1.3% (inactive) and -0.327% (inactive) in [17]. Besides, the Potency result in assay [10], in assay [12], in assay [15] and in assay [19] was “inactive” each time. The max response in [11] was -3.07% and -4.26%.

As for `CN(C)c1nc(-c2ccc3c(c2)OCO3)nc2ccccc12`, in assay [1], the activity change, negative = inhibition is -16.9% (inactive). Also, the Potency in assay [2] and in assay [3] was > 46 µM (inactive) each time.

Take `O=NO`: the molecule was classed as inactive in assay [5], in assay [13] and in assay [14]. Also, the Potency result in [6], in assay [20], in [12] and in [16] was “inactive” each time. Moreover, in assay [11], the max response is 3.13% and -3.55%.

Consider `C1OCOCO1`, for which the molecule was called inactive in assay [5] and in [8]. For the same molecule, the Potency entry in [6], in assay [7], in assay [4], in assay [10], in assay [12] and in [15] was “inactive” each time. In [19], the Potency result was “inactive”. The activation in [9] was 3.41% (inactive). Also, in assay [11], the max response is 2.46%. Besides, in [16], the Potency is 66.8 µM (active).

For the molecule `CC(=O)NCCNc1nc(-c2cccc(C#N)c2)nc2ccccc12`, in [1], the activity change, negative = inhibition was 12.4% (inactive). Moreover, the Potency in [2] and in assay [3] was > 46 µM (inactive) each time. In addition, the Potency result in assay [4] was “inactive”.

As for `COc1cccc(-c2ccc3ncnc(NCc4ccc(OC)cc4OC)c3c2)c1`, the activity change, negative = inhibition in assay [1] is -18.9% (inactive). Besides, the Potency in [2] was > 46 µM (inactive); in assay [3], > 46 µM (inactive); in assay [6], 2.51 µM (active). Besides, the Potency entry in assay [4] was “inactive”.

Regarding `CN(C)c1ccc(-c2cncnc2NCCc2cnc[nH]2)cc1`, in assay [1], the activity change, negative = inhibition was -15.1% (inactive). Moreover, the Potency in [2] and in assay [3] was > 46 µM (inactive) each time. In addition, in [4], the Potency result is “inactive”.

On to `C/C=C\c1ccc(OC)cc1`, for which the result in assay [18], in [5], in assay [8] and in assay [13] was inactive. Further, the Potency entry in assay [7], in [20], in [4], in assay [12], in assay [16] and in assay [19] was “inactive” each time. For the same molecule, the max response in assay [11] was -7.78%. Besides, the activation in [17] was -0.657% (inactive).

Regarding `COc1ccccc1CNc1nc(-c2ccc(C(=O)N(C)C)cc2)nc2ccccc12`, the activity change, negative = inhibition in assay [1] was -1.92% (inactive). Moreover, the Potency in [2] and in [3] was > 46 µM (inactive) each time. Besides, the Potency result in assay [4] was “inactive”.

As to `CC1(C)CC(N=C=O)CC(C)(CN=C=O)C1` (stereo not given), the call in [18], in assay [8], in assay [13] and in assay [14] was inactive. In addition, the Potency result in assay [15] and in assay [19] was “inactive” in each case.

For `CCCCOCCO`, the call in assay [5], in assay [8], in assay [13] and in [14] was inactive. Further, the Potency entry in [6], in assay [10], in [12], in [15], in assay [16] and in assay [19] was “inactive” in each case. The activation in [9] was -3.83% (inactive) and -1.18% (inactive). In assay [11], the max response was 1.73% and 13.5% and -16.7%.

Take `COc1cccc(-c2nc(N(C)C)c3ccccc3n2)c1`: the activity change, negative = inhibition in assay [1] was -14.5% (inactive). For the same molecule, the figures for the Potency in assay [2], in [3] and in [6] were > 46 µM (inactive), > 46 µM (inactive) and 5.01 µM (active), respectively.

The record behind these values is PubChem BioAssay (NCATS).
